Source: PubChem BioAssay AID1645858 (Buhrlage Lab, Dana-Farber Cancer Institute and Novartis …, 2021)
The campaign covered roughly 47,000 compounds. About 330 (0.7%) were called active. Only a selection was taken, and actives are over-represented in it overall. Unmarked numbers belong to inactive results. No stated cut-off is given here; in the data, active means inhibition above about 30%; inactive means the rest.

Biological target: OTU domain-containing protein 3 (Homo sapiens) (UniProt Q5T2D3)
Sequence (Q5T2D3 whole entry, looked up, the tested form may be a part): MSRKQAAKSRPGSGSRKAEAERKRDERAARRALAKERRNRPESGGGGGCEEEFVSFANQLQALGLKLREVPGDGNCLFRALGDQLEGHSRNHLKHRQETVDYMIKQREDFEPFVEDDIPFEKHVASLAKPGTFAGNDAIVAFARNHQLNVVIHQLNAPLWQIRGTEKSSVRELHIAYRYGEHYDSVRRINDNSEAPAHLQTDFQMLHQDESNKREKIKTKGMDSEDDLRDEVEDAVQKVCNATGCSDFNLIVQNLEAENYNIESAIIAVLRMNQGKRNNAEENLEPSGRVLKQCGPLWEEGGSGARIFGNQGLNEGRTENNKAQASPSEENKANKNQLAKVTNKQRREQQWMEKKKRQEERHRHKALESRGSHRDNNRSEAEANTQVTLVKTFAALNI
Assay: blocks human OTUD3 ubiquitin-rhodamine cleavage (AID 1645858)
Details: purified OTUD3, Ub-rhodamine fluorescence, 2 h; at 25 µM; active compounds read high

Question: With `O[C@H]1[C@H](NCc2cnc3ccccc3c2)[C@@H](c2cncnc2)C[C@H]1O` as the compound, how does the inhibition read?
Answer: -7.7%

Question: With `NC(=O)CC[C@H](NC(=O)[C@@H]1CCCN1C(=O)[C@H](Cc1ccccc1)n1c(=O)[nH]c2ccccc2c1=O)C(=O)O` as the compound, how does the inhibition read?
Answer: -2.35%

Question: For `O=C(Cc1c[nH]c2ccccc12)NC1(c2nc(-c3ccncc3)no2)CCCCC1`, which inhibition is on record?
Answer: -15.9%

Question: How did the inhibition turn out when `Clc1ccc2[nH]c3c(ccc4c5cc(Cl)ccc5[nH]c43)c2c1` was run?
Answer: 3.62%

Question: Which inhibition does the source give for `CC(=O)N1CCc2c([nH]c3ccccc23)C1` here?
Answer: -0.00325%

Question: How did the inhibition turn out when `CCN1C(=O)COc2cc(-c3noc(C(=O)N4CCN(c5ccccc5)CC4)n3)ccc21` was run?
Answer: 5.26%

Question: Which inhibition does the source give for `N#CCCN(C(=O)c1cc2c(s1)-c1ccc(Cl)cc1S(=O)(=O)C2)c1ccccc1` here?
Answer: -4.41%

Question: Which inhibition does the source give for `O=C(c1cc2ccc(F)cc2[nH]1)N1CCOCC(Cc2ccncn2)C1` (stereo not drawn) here?
Answer: -7.16%

Question: For `Cc1nccc(N2CCC(Cc3cncc(-c4cnc(C)n4C)n3)C2)n1` (stereo not drawn), which inhibition is on record?
Answer: 3.33%

Question: `O=C(Cc1c(Cl)cccc1Cl)NCc1cccc(C(F)(F)F)c1` was tested. Which inhibition did it give?
Answer: 4.26%

Question: For `N#Cc1ccc(NC(=O)Nc2cccn(Cc3ccccc3F)c2=O)cc1`, which inhibition is on record?
Answer: 37.7% (active)

Question: For `FC(F)(F)c1cc(N2CCCCC2)nc(-c2ccccn2)n1`, which inhibition is on record?
Answer: -3.6%

Question: How did the inhibition turn out when `Oc1ccc(O)c2c1C(O)CCC21Oc2cccc3cccc(c23)O1` (stereo not drawn) was run?
Answer: -11.1%

Question: `O=C(CNC(=O)C1COc2ccccc2O1)Nc1ccccc1Br` (stereo not drawn) was tested. Which inhibition did it give?
Answer: -5.2%

Question: For `COc1ccc(-c2[nH]c3ccccc3c2SCCNC(=O)c2ccc(S(=O)(=O)N3CCOCC3)cc2)cc1`, which inhibition is on record?
Answer: 11.6%

Question: With `Cc1noc(-c2cccn(Cc3cc(F)ccc3F)c2=O)n1` as the compound, how does the inhibition read?
Answer: 5.03%

Question: With `c1cc(CNCc2ccc3c(c2)OCO3)ccn1` as the compound, how does the inhibition read?
Answer: 0.0568%

Question: For `COCCn1cc2c3c(cccc31)CN(C(=O)c1cnccn1)CC2`, which inhibition is on record?
Answer: -12.8%

Question: With `O=C(c1ccc(N2CCCC2)nn1)N1CCN(c2ccccn2)CC1` as the compound, how does the inhibition read?
Answer: 0.782%

Question: For `CC(=O)N[C@@H]1C[C@H](c2cccc(F)c2)O[C@@H]2CCC[C@@H]12`, which inhibition is on record?
Answer: -4.95%

Question: With `Cc1ccc(S(=O)(=O)N2C[C@H]3NC(=O)c4ccccc4C(=O)[C@@]3(C)C2)cc1` as the compound, how does the inhibition read?
Answer: -3.74%

Question: With `CCOc1ccccc1Oc1nnnn1-c1ccccc1` as the compound, how does the inhibition read?
Answer: 23%

Question: For `O=C(Nc1ccccc1Cl)N1C[C@H]2C[C@H]3[C@](C1)(CN(Cc1cccnc1)S3(=O)=O)O2`, which inhibition is on record?
Answer: 2.31%

Question: `CC1(c2ncc(Cc3cccc(F)c3)o2)CCCN(C(=O)CN2CCCC2)C1` (stereo not drawn) was tested. Which inhibition did it give?
Answer: -4.47%

Question: `COCCN1[C@H]2CCN(Cc3ccccn3)CC[C@@H]2Oc2ccccc2S1(=O)=O` was tested. Which inhibition did it give?
Answer: 7.81%

Question: How did the inhibition turn out when `CCOC(=O)c1cc(C(=O)Nc2cccc(C(F)(F)F)c2)n2ccc(C)cc12` was run?
Answer: -0.911%

Question: Which inhibition does the source give for `CSc1ncnc2c1sc1nc(-c3ccccc3)c3c(c12)CC(C)(C)OC3` here?
Answer: 7.31%

Question: With `Cc1ccc(S(=O)(=O)N2CCC3(CC2)OC(C(=O)NCC(C)C)Cn2ccnc23)cc1` (stereo not drawn) as the compound, how does the inhibition read?
Answer: -3.62%

Question: How did the inhibition turn out when `C=C1CCC2[C@](C)(CCC[C@]2(C)C(=O)OC)[C@H]1CCc1ccoc1/C=C/C(=O)O` (stereo partly drawn) was run?
Answer: 57.1% (active)

Question: How did the inhibition turn out when `Cc1nn(CC(C)C)c(C)c1CC(=O)N1CCCC1c1cnn(C)c1` (stereo not drawn) was run?
Answer: -0.626%

Question: For `O=C(O)CC1(CC(=O)Nc2ccc(Oc3ccccc3)cc2)CCCC1`, which inhibition is on record?
Answer: 15.9%

Question: How did the inhibition turn out when `O[C@H]1[C@H](O)[C@H](Oc2cccc(F)c2)CC[C@H]1NCc1ccncc1` was run?
Answer: 15.2%

Question: Which inhibition does the source give for `Cc1noc(C)c1C1CCCN1S(=O)(=O)c1cccc(Cl)c1` (stereo not drawn) here?
Answer: 0.263%

Question: With `N#Cc1c(N)nc2c(c1N)CC(C(F)(F)F)O2` (stereo not drawn) as the compound, how does the inhibition read?
Answer: -4.36%

Question: `Cc1cc(C)nc(N(C(=O)C2CC2)c2ccc(OC(F)(F)F)cc2)n1` was tested. Which inhibition did it give?
Answer: -7.68%

Question: Which inhibition does the source give for `Cc1cc(O)c(=O)cc2c1C[C@H]1CC(C)(C)/C=C/C[C@@]3(C)Oc4cc(=O)c(O)cc(C)c4C[C@@H]3C[C@H](O)[C@]1(C)O2` here?
Answer: 33.2% (active)

Question: How did the inhibition turn out when `COc1cc(C2c3[nH]c4ccccc4c3C[C@@H]3C(=O)N(CCC4=CCCCC4)CC(=O)N23)cc(OC)c1OC` (stereo partly drawn) was run?
Answer: -46.8%

Question: How did the inhibition turn out when `COc1cccc(CN2C[C@@]34CN(C(=O)C5CCC5)C[C@@H](C[C@@H]3S2(=O)=O)O4)c1` was run?
Answer: 9.25%

Question: Which inhibition does the source give for `O=C(CCc1nnc2ccc(N3CCCC3)nn12)NCc1ccc(F)cc1` here?
Answer: 12%

Question: `Cc1coc2c(C)c3oc(=O)c(CC(=O)N4CC[C@@]5(O)CCCC[C@H]5C4)c(C)c3cc12` was tested. Which inhibition did it give?
Answer: -9.33%

Question: With `NS(=O)(=O)c1cccc(CNC(=O)C2(c3ccccc3)CCC2)c1` as the compound, how does the inhibition read?
Answer: 0.73%

Question: `Cc1cc(CN2CC[C@H]3[C@H]2CCN3S(C)(=O)=O)oc1C` was tested. Which inhibition did it give?
Answer: -12%

Question: `CC(=O)N1CCC(N2CCC[C@H]2c2nc(-c3ccc(OC4CCCCC4)nc3)no2)CC1` was tested. Which inhibition did it give?
Answer: -18.8%

Question: Which inhibition does the source give for `Cc1cccc(Nc2cccc(C3CCCN3C(=O)c3cccnc3)n2)n1` (stereo not drawn) here?
Answer: -0.95%

Question: For `Clc1ccccc1-c1nc2nc3ccccc3nc2n1CC1CCCO1` (stereo not drawn), which inhibition is on record?
Answer: -16%

Question: `CC(=O)N1Cc2ccccc2CC2(CCN(Cc3cccnc3)CC2)C1` was tested. Which inhibition did it give?
Answer: 4.03%

Question: How did the inhibition turn out when `CCc1nnc(-c2ccc(=O)n(CC(=O)N3CCN(C(C)C)CC3)c2)o1` was run?
Answer: -5.08%

Question: `CCNC(=O)CCc1nc2c(C)nn(-c3ccccc3)c2n(CC)c1=O` was tested. Which inhibition did it give?
Answer: 9.41%
